In PubChem BioAssay AID1159580 (chemical genetic matrix, 2015):
Among all 5,500 compounds or so, about 2,000 (36%) were called active. About 18% were inconclusive and are not listed. No stated cut-off is given here; in the data, active means normalized growth mostly below about 0.91 (no sharp cut-off); inconclusive means no clear call, values can overlap the other calls; inactive means mostly above about 0.92. This is one part of the list.

Test: chemical genetic growth profiling, strain panel (AID 1159580);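 further: tested at 20 µM; growth read once vehicle control cultures reached saturation at 30 °C; 1 = growth at the plate median or of vehicle wells; lower values mean less growth of the strain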
Details: growth OD

Measured: normalized growth

CC(=O)N[C@@H](Cc1c[nH]c2ccccc12)C(N)=O
inactive: S. cerevisiae deletion strains, locus YJR075W, strain HOC1, hits give low values 0.959 | S. cerevisiae deletion strains, locus YKL009W, strain mrt4, hits give low values 1.01 | S. cerevisiae deletion strains, locus YKL068W, hits give low values 0.988 | S. cerevisiae deletion strains, locus YKL085W, strain MDH1 (second series), hits give low values 1.01 | S. cerevisiae deletion strains, locus YKL085W, strain MDH1, hits give low values 1.01 | S. cerevisiae deletion strains, locus YKL160W, strain elf1, hits give low values 1.02 | S. cerevisiae deletion strains, locus YKL190W, strain CNB1, hits give low values 0.979 | S. cerevisiae deletion strains, locus YKR001C, strain vps1, hits give low values 1.01 | S. cerevisiae deletion strains, locus YKR026C, strain gcn3, hits give low values 1.03 | S. cerevisiae deletion strains, locus YKR091W, strain srl3, hits give low values 1.01 | S. cerevisiae deletion strains, locus YLL001W, strain dnm1, hits give low values 1.03 | S. cerevisiae deletion strains, locus YLL026W, hits give low values 1.02 | S. cerevisiae deletion strains, locus YLL041C, strain sdh2, hits give low values 1.02 | S. cerevisiae deletion strains, locus YLR027C, strain aat2, hits give low values 1.03 | S. cerevisiae deletion strains, locus YLR039C, strain RIC1, hits give low values 0.972 | S. cerevisiae deletion strains, locus YLR058C, strain SHM2, hits give low values 0.993 | S. cerevisiae deletion strains, locus YLR102C, strain apc9, hits give low values 0.999 | S. cerevisiae deletion strains, locus YLR113W, strain HOG1, hits give low values 1.01 | S. cerevisiae deletion strains, locus YLR221C, strain rsa3, hits give low values 0.996 | S. cerevisiae deletion strains, locus YLR258W, strain gsy2, hits give low values 1.02 | S. cerevisiae deletion strains, locus YLR262C, strain YPT6 (second series), hits give low values 1.02 | S. cerevisiae deletion strains, locus YLR262C, strain YPT6, hits give low values 0.938 | S. cerevisiae deletion strains, locus YLR268W, strain sec22, hits give low values 0.96 | S. cerevisiae deletion strains, locus YLR320W, strain mms22, hits give low values 1.01 | S. cerevisiae deletion strains, locus YLR330W, strain CHS5, hits give low values 0.996 | S. cerevisiae deletion strains, locus YLR342W, strain FKS1 (second series), hits give low values 1.07 | S. cerevisiae deletion strains, locus YLR342W, strain FKS1, hits give low values 1.05 | S. cerevisiae deletion strains, locus YLR357W, strain rsc2, hits give low values 1.04 | S. cerevisiae deletion strains, locus YLR370C, strain arc18, hits give low values 1.02 | S. cerevisiae deletion strains, locus YLR371W, strain rom2, hits give low values 1.01 | S. cerevisiae deletion strains, locus YLR384C, strain iki3, hits give low values 1.03 | S. cerevisiae deletion strains, locus YLR418C, strain cdc73, hits give low values 0.984 | S. cerevisiae deletion strains, locus YML016C, strain PPZ1, hits give low values 0.995 | S. cerevisiae deletion strains, locus YML032C, strain rad52, hits give low values 1 | S. cerevisiae deletion strains, locus YML120C, strain ndi1, hits give low values 1.03 | S. cerevisiae deletion strains, locus YML124C, strain tub3, hits give low values 1.01 | S. cerevisiae deletion strains, locus YMR058W, strain fet3, hits give low values 0.997 | S. cerevisiae deletion strains, locus YMR078C, strain ctf18, hits give low values 1 | S. cerevisiae deletion strains, locus YMR125W, strain sto1, hits give low values 1.1 | S. cerevisiae deletion strains, locus YMR129W, hits give low values 1.02 | S. cerevisiae deletion strains, locus YMR205C, strain PFK2, hits give low values 1.02 | S. cerevisiae deletion strains, locus YMR223W, strain ubp8, hits give low values 1.01 | S. cerevisiae deletion strains, locus YMR231W, strain pep5, hits give low values 1.02 | S. cerevisiae deletion strains, locus YMR263W, strain SAP30, hits give low values 0.955 | S. cerevisiae deletion strains, locus YMR307W, strain GAS1, hits give low values 1.08 | S. cerevisiae deletion strains, locus YNL067W, strain RPL9B, hits give low values 0.966 | S. cerevisiae deletion strains, locus YNL071W, strain lat1, hits give low values 1.01 | S. cerevisiae deletion strains, locus YNL128W, strain TEP1, hits give low values 0.94 | S. cerevisiae deletion strains, locus YNL153C, strain GIM3, hits give low values 0.97 | S. cerevisiae deletion strains, locus YNL183C, strain NPR1, hits give low values 0.914 | S. cerevisiae deletion strains, locus YNL209W, strain ssb2, hits give low values 1.01 | S. cerevisiae deletion strains, locus YNL233W, strain BNI4, hits give low values 0.993 | S. cerevisiae deletion strains, locus YNL248C, strain rpa49, hits give low values 0.992 | S. cerevisiae deletion strains, locus YNL250W, strain rad50, hits give low values 0.989 | S. cerevisiae deletion strains, locus YNL271C, strain bni1, hits give low values 0.996 | S. cerevisiae deletion strains, locus YNL298W, strain CLA4, hits give low values 0.994 | S. cerevisiae deletion strains, locus YNL307C, strain MCK1, hits give low values 1.02 | S. cerevisiae deletion strains, locus YNL322C, strain KRE1 (second series), hits give low values 1.03 | S. cerevisiae deletion strains, locus YNL322C, strain KRE1, hits give low values 0.978 | S. cerevisiae deletion strains, locus YNR049C, strain mso1, hits give low values 1.02 | S. cerevisiae deletion strains, locus YNR052C, strain pop2, hits give low values 1.01 | S. cerevisiae deletion strains, locus YOL006C, strain TOP1, hits give low values 0.943 | S. cerevisiae deletion strains, locus YOL012C, strain htz1 0.796 | S. cerevisiae deletion strains, locus YOL147C, strain pex11, hits give low values 1 | S. cerevisiae deletion strains, locus YOR001W, strain rrp6, hits give low values 1.04 | S. cerevisiae deletion strains, locus YOR061W, strain CKA2, hits give low values 0.969 | S. cerevisiae deletion strains, locus YOR069W, strain VPS5, hits give low values 1 | S. cerevisiae deletion strains, locus YOR070C, strain gyp1, hits give low values 1.01 | S. cerevisiae deletion strains, locus YOR080W, strain dia2, hits give low values 1.03 | S. cerevisiae deletion strains, locus YOR083W, strain WHI5, hits give low values 1.03 | S. cerevisiae deletion strains, locus YOR106W, strain vam3, hits give low values 1.01 | S. cerevisiae deletion strains, locus YOR136W, strain idh2, hits give low values 1.01 | S. cerevisiae deletion strains, locus YOR144C, strain elg1, hits give low values 0.995 | S. cerevisiae deletion strains, locus YOR184W, strain ser1, hits give low values 1.02 | S. cerevisiae deletion strains, locus YOR231W, strain MKK1, hits give low values 1.01 | S. cerevisiae deletion strains, locus YOR265W, strain rbl2, hits give low values 1.03 | S. cerevisiae deletion strains, locus YOR270C, strain vph1, hits give low values 1 | S. cerevisiae deletion strains, locus YOR290C, strain snf2, hits give low values 1.01 | S. cerevisiae deletion strains, locus YOR316C, strain cot1, hits give low values 1 | S. cerevisiae deletion strains, locus YPL051W, strain arl3, hits give low values 1.02 | S. cerevisiae deletion strains, locus YPL055C, strain LGE1, hits give low values 0.932 | S. cerevisiae deletion strains, locus YPL078C, strain atp4, hits give low values 1.02 | S. cerevisiae deletion strains, locus YPL106C, strain sse1, hits give low values 1.04 | S. cerevisiae deletion strains, locus YPL240C, strain hsp82, hits give low values 1.02 | S. cerevisiae deletion strains, locus YPL241C, strain CIN2, hits give low values 0.989 | S. cerevisiae deletion strains, locus YPL256C, strain CLN2, hits give low values 0.999 | S. cerevisiae deletion strains, locus YPR119W, strain clb2, hits give low values 1 | S. cerevisiae deletion strains, locus YPR141C, strain kar3, hits give low values 0.981 | S. cerevisiae deletion strains, locus YPR163C, strain tif3, hits give low values 1.01 | S. cerevisiae deletion strains, locus YPR167C, strain met16, hits give low values 0.991 | S. cerevisiae deletion strains, strain wtn01, hits give low values 1 | S. cerevisiae strains, strain wild type, hits give low values 0.995
